Screening results as filed in PubChem.
Only some compounds are listed: those with a hit (about 19% of all), similar ones and a draw of the others.
TGFb SMAD3 inh: blocks TGF-b signaling. HepG2 CAGA-GFP TGF-b/SMAD3 reporter, GFP fluorescence, 18 h; TGF-beta stimulated, 500 pg/mL final. Potency, µM (doses to about 46.1 µM), for the others: at the highest dose activity, negative = inhibition, hits mostly inhibitors. actives 1.2% (n = 410,000). AID 588855; also: potency is read from the fitted curve at half-maximal effect; % is scaled to controls: 0 for no effect and ±100 for the full control effect; nearly all actives have a fitted effect of over 65% in size
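HEPG2 CAGA-GFP, 1000 cells/well; 2 h settle, 37 C; cpd via pin tool; TGF-b 500 pg/mL final; 18 h, 37 C; GFP imaging ex488/em500-530; %Activity normalised to -TGF-b and +DMSO controls; CRC fit, curve class.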
IL1B secr inh: inhibitors of inflammasome signaling (IL-1 beta secretion); THP-1 LPS/ATP IL-1B secretion, AlphaLISA, 16 h; hits give low values; AID 743279; activity change, % at 57.5 µM; actives 4.7% (n = 360,000); in the data active = activity change below about -50%; inconclusive = mostly about -30% to -49%; also: % is scaled to controls: 0 for no effect and ±100 for the full control effect
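Secreted IL-1B measured by AlphaLISA bead assay after 16 h compound exposure of THP-1 cells; compounds (final up to 57.5 uM) added 1 h before LPS (250 ng/mL) and ATP (1.25 mM) stimulation; lower signal means less secretion.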
DT40 TDP1 CPT: growth inhibition of DT40 Tdp1-/-;hTDP1 cells with camptothecin (screen for TDP1 inhibitors) | chicken DT40 Tdp1-/-;hTDP1 cells + 20 nM CPT, ATP luminescence, 48 h | Potency, µM (series often up to 46.2 µM), for the others: top-dose activity change, negative = growth inhibition, usual class: inhibitors | actives 12% (n = 420,000); also: potency is read from the fitted curve at half-maximal effect; % is scaled to controls: 0 for no effect and ±100 for the full control effect; nearly all actives have a fitted effect of over 55% in size
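Cell growth measured by CellTiter-Glo luminescence after a minimum 48 h, 37 C compound exposure with 20 nM CPT in Tdp1-knockout DT40 cells stably expressing hTDP1, seeded 400/well; qHTS titration format.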
HepG2 viability: HepG2 cytotoxicity, counter-screen for TGF-b inhibitors. HepG2 CAGA-GFP viability, ATP luminescence, 18 h. Potency, µM (titrated, usually from 46.1 µM), without a hit: at the highest dose activity change, negative = cytotoxicity, most hits filed as cytotoxic. actives 0.76% (n = 410,000); also: potency is read from the fitted curve at half-maximal effect
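CellTiter-Glo luminescence gave cytotoxicity after 18 hours at 37 degrees C. The cells were HepG2 CAGA-GFP in 1% FBS DMEM, stimulated with 500 pg/mL TGF-beta after compound addition. %Activity was normalised to no-cell wells (complete cell-killing) and DMSO (no toxicity), and curves were fitted and classified.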
ASM inhibitor: blocks human secretory acid sphingomyelinase; P17405; Potency, µM (highest dose often 57.5 µM), without a hit: top-dose activity change, negative = inhibition, actives largely listed as inhibitors; placental ASM, HMU-PC fluorogenic substrate, 60 min; AID 504937; actives 0.006% (n = 340,000); also: potency is read from the fitted curve at half-maximal effect
Target sequence (P17405 47-631 limits assumed): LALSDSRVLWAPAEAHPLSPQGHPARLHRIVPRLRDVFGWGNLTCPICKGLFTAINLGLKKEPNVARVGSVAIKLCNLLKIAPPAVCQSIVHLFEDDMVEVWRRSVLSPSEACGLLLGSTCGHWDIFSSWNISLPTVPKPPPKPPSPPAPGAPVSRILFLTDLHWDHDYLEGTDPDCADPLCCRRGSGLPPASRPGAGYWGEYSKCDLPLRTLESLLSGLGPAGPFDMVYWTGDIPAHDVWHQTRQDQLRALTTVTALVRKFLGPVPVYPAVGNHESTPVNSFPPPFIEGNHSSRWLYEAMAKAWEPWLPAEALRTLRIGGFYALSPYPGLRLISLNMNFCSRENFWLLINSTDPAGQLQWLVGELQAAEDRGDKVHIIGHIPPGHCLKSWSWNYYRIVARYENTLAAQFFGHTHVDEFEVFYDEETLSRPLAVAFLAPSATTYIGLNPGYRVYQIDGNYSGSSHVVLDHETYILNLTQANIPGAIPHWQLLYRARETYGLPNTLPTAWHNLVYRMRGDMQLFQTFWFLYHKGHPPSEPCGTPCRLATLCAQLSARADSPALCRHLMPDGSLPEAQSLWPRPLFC
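Human placenta-derived ASM preincubated with compound 10 min at room temperature, then reacted with 9 uM (final) fluorogenic HMU-PC substrate for 60 min at 37 C. Stop solution raises pH to 10; fluorescence read at Ex 386/Em 447 nm.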
TDP1 cell noCPT: qHTS for Inhibitors of human tyrosyl-DNA phosphodiesterase 1 (TDP1): qHTS in cells in absence of CPT | Potency, µM (top dose mostly 46.2 µM), without a hit: top-dose activity change, negative = growth inhibition, hits mostly inhibitors | DT40 Tdp1-/- hTDP1 cells, no CPT, ATP luminescence, 48 h | AID 686978, 2013 | actives 15% (n = 420,000); also: potency is read from the fitted curve at half-maximal effect; % is scaled to controls: 0 for no effect and ±100 for the full control effect; nearly all actives have a fitted effect of over 55% in size
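Readout: luminescence from CellTiter-Glo after 30 min in the dark at RT. Cells: DT40 Tdp1-/- with stable hTDP1, 400/well. Exposure: compounds alone, ≥48 hr, 37 °C.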
* hit, by the source's call; i = inactive; ? = inconclusive; . = no result given; [ ] = remark or other dose. Unless noted, calls follow the shape of the dose curve; as a rule, active = well fitted curve in the direction sought with a large enough effect; inconclusive = small, poorly fitted or top-dose-only effect, or another doubt; inactive = no such curve, though single readings can be large; an effect the other way counts as inactive or inconclusive.

SMILES	TGFb SMAD3 inh	IL1B secr inh	DT40 TDP1 CPT	HepG2 viability	ASM inhibitor	TDP1 cell noCPT
Cc1nc2c(c(C)nn2-c2ccccc2)c(C)c1CCC(=O)Nc1ccc(F)cc1	-0.9%	.	?	-3.3%	.	18.4µM*
O=C(Nc1ccc2oc(-c3ccc(Cl)cc3)nc2c1)c1ccc2ccccc2c1	?	.	1.9%	10.2%	.	-16.0%
Cc1ccc(OCCCCn2c(-c3ccc(Cl)cc3)nc3ccccc3c2=O)cc1	1.4%	.	-19.2%	-7.6%	.	-9.7%
CC(=O)c1ccc(N2CCN(C(=O)c3cc(-c4ccncc4)nc4ccc(Br)cc34)CC2)cc1	1.6%	i	20.6µM*	-1.7%	-7.1%	20.6µM*
CC(C)n1c(=N)c(C(=O)NCCc2ccccc2)cc2c(=O)n3ccccc3nc21	-8.8%	-51.9*	-25.4%	-33.4%	i	?
CC(C)=N/N=C1/NC(=O)C(c2ccccc2)S1 (stereo not given)	?	0.0	?	-8.3%	0.6%	16.4µM*
O=C(CN1c2ccccc2Sc2ccccc21)NNC(=O)Nc1cccc(Cl)c1	?	-88.3*	23.1µM*	-52.8%	-10.0%	10.3µM*
O=C1CCN(S(=O)(=O)c2cc(C(F)(F)F)ccc2Cl)CC1	2.6%	21.3	-10.1%	1.0%	-0.3%	6.9%
Cc1cccc(-c2noc(-c3ccccc3OCC(=O)Nc3ccccc3[N+](=O)[O-])n2)c1	-19.5%	.	?	-19.7%	.	16.4µM*
Cc1ccc(NCCC(=O)c2cccs2)cc1	?	-7.2	2.91µM*	-105.2%	3.2%	5.17µM*
Cn1c(SCCOc2ccccc2)nnc1-c1ccc(NC(=O)CCc2ccccc2)cc1	-14.6%	.	2.2%	-18.0%	.	-11.5%
Cc1cc(C)c2c(CC(=O)N(Cc3ccc(Cl)cc3)Cc3ccco3)coc2c1	.	.	?	-30.1%	.	8.2µM*
Cc1ccc([C@@H]2C[C@H]3[C@@H](CN2S(=O)(=O)c2ccc(Cl)cc2)C(=O)C[C@@H](c2cccc4ccccc24)N3S(=O)(=O)c2ccc(C)cc2)cc1	-2.9%	5.6	3.7%	4.9%	.	-8.2%
O=C(CCC(=O)N1CCSc2ccccc21)NCc1cccc(Br)c1	-19.2%	-9.3	-28.8%	-14.5%	0.6%	-20.8%
CC(=O)c1cccc(NC(=O)CSc2nnc3ccc(-c4ccc(Br)cc4)nn23)c1	-2.1%	.	3.5%	-22.4%	.	-5.3%
CC1CCC(NC(=O)c2ccc3c(c2)N(Cc2ccccc2F)C(=O)c2ccccc2S3)CC1 (stereo not given)	-0.4%	.	?	12.3%	.	?
CS(=O)(=O)Nc1ccc(C(=O)Nc2ccc3ccccc3c2)cc1	17.1%	15.8	2.91µM*	-4.5%	-0.1%	5.17µM*
Cc1ccc(S(=O)(=O)N(C)CCCC(=O)NCc2ccc3c(c2)OCO3)cc1	-2.9%	26.0	-14.7%	-3.1%	2.5%	23.1µM*
CCCCC(C)(O)C/C=C/[C@H]1[C@H](O)CC(=O)[C@@H]1CCCCCCC(=O)O (stereo not given in full)	.	.	6.6%[4.12 µM]	.	.	12.2%[4.12 µM]
Cc1ccc(C)c(N2CCN(C(c3ccc(F)cc3)c3nnc(-c4ccccc4)o3)CC2)c1 (stereo not given)	-0.4%	.	?	-8.4%	.	14.6µM*
C=CCn1c(SCC(=O)N2CCCCCC2)nc2ccccc2c1=O	-4.7%	-15.8	?	-21.2%	-0.3%	?
Cc1cc([N+](=O)[O-])nn1CCCC(=O)O	-6.4%	18.7	-8.4%	-3.9%	-1.9%	13.9%
Cc1ccc(CNCc2c(C(=O)O)n(Cc3ccc(C)cc3)c3cc(C)ccc23)cc1	28.2µM*	.	23.1µM*	-107.8%	.	?
